The target in the assay is RUNX1 (UniProt Q01196). As to the kind of experiment: RUNX1 binding intensity (PBM fluorescence) in presence of ETS1, normalised to RUNX1-only experiment (arbitrary fluorescence units); higher = stronger binding. The conditions noted are these: RUNX1 concentration 2 nM; ETS1 concentration 25 nM. The procedure: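 Cooperative gcPBM on 36-bp genomic probes with neighbouring ETS1 and RUNX1 sites. Recombinant human RUNX1 (2 nM) was incubated alone or with ETS1 (25 nM) and detected with anti-RUNX1 antibody plus Alexa488 secondary. Values are medians over 4 replicate spots; the RUNX1+ETS1 data were normalised to the RUNX1-only data. The probes sit in constant array flanks that are not printed.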
Chain of RUNX1 (Q01196 whole entry): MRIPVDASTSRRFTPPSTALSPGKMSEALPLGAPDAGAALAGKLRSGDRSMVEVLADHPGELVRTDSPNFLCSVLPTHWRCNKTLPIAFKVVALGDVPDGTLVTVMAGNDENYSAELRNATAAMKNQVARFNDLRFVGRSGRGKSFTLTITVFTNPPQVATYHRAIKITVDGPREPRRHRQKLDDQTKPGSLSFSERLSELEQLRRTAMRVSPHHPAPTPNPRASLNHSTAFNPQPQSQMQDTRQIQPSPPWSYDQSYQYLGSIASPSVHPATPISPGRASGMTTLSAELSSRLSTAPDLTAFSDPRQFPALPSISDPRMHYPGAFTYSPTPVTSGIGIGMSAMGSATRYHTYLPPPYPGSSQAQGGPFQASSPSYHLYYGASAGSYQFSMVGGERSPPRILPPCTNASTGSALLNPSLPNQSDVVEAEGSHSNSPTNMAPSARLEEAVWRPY
For GTGCCTCACCGCTTCCGGCGCTGCGGGATGACGTCA, the RUNX1 binding intensity came out at 7320. Turning to ACTACAACTTCCGACTTGCATCACTGCGGTGGCGCT, the RUNX1 binding intensity is 1830.

Turning to CCTCCGGAACGGCGCGGGGGATTGTGGGGTGTAGGG, the RUNX1 binding intensity was 761.

For the sequence GTACTGAGTCACAGGAAACCACAAGGGAAGGGTCCC, the RUNX1 binding intensity came out at 3070. Then CCAATGGGCAGGCGGAAACCGCGGGCTCGTGCTCCC, with 1350; and GGCGGAAGCTGCCGCTGCCTTGCGCCCCCACACACG, with 1040. On to AGATGAGGAAGTTGGGGTTTAGAGTGGTTAAACTGT, for which the RUNX1 binding intensity was determined as 1020. Then CTGCCGCTGCCTTCCGCCCCCACACACGCACACCAC, with 1640; and GACATGCTCCGGAAGCTTGAGGTTTTAACGTTAAGG, with 1390; and CGGGGGCCAGGCTTCCTGTGGTGGGAGCGGCAGGCC, with 1350.

As for AGACCCGGATATGCGCCGGGGACCCCCAGACCGCGC, the RUNX1 binding intensity is 969. In the case of CACTTCCCGTGGGAGGATCTTGGGCTGCGGCTAGGG, the RUNX1 binding intensity was 1850. As for ACTGCTTGATTTTCAGGAAGTGGTAAAGTGGCAGGT, the RUNX1 binding intensity came out at 957. Turning to CTGCTGCTTTTAGGATGTGGTTTTATTATTGTCGGG, the RUNX1 binding intensity stood at 1340. With GTGGAAAGGAAATGTGTCATCTGTGGTTTGGTTTTA the figure was 1410.

Take AGCGCTTCCTGGCTCCGGCCCCGCCCCTGCGGTCGG: the RUNX1 binding intensity turned out to be 1880.

Regarding GGCGGTGCACTCTGGGAAATGTGGTTTTCGCGGCGC, the RUNX1 binding intensity amounted to 1500. With ATGTTTGGGGCCGGAAGTGGGTTGGAGGTGTGGCGG the figure was 2830. Then AGGCTTCCGGCCACGCCCCCTTCCCGCGGTTGCTAG, with 2360; and GGTCTCACCGCTCTTCCGCTTGCGGTTTCGGGGGCC, with 4570; and TGTATGAAAAAAACAGGAAACCACAGAGAACTGAGG, with 2060. In the case of GAAGCGCTGGGCGGAAGTGGCTGTGGCTTTGCCCTT, the RUNX1 binding intensity came out at 1620. Then CTTAGCGGAAGAGGCGTGACCCAGGCGTACCGCAGG, with 870. Then GTGTGAAGGAAGTGTGAGATCAAACCACAGCTGGGT, with 947; and GATACAGTGCTCAGGAAACCACATGAAACCAGAGTA, with 972; and TGCCACCTGCTTCCTGCCTGTGTAGCCACAAGGGAC, with 1600. GTCAGGGGAACAGGATGTGGGTGGGAGCCAGCCCCA: the RUNX1 binding intensity is 2540. Then ACTGAACAAACCGGATGTGGTTGCCACCTGCAATCT, with 21800; and TGCGAGGTTGCCAGGAAACCGCGAAGCCGAGGTCCC, with 1530; and AGGTTAATACCCGGAACTACCACAACCGTCTTCCCT, with 985. Regarding ATCTCCACATCCTCCCCATCGACCGCATGGTTTACC, the RUNX1 binding intensity was 3450. On to TCCAGGCATTTCCCCCATGTTGGCTCACCGCACTAT, for which the RUNX1 binding intensity worked out at 1290. With CGCCCACCACTTCCTGCTGGCGGTCGGCAAGCGTTG the figure was 8670.

As to ACGGGGAAGAACGGAAGTGGTTTCCATGATGGTCTG, the RUNX1 binding intensity turned out to be 4470. CTTACAGTCACAACAGGATGTGGTTTGACATTTACT: the RUNX1 binding intensity is 3860. Then CTCAGGGTACCAGGATGTGGTTTAGCTTAGGGGTGG, with 2310; and GGCCGTTCTTCCGCCTGCAGGGTGGTCAGCGGAGGT, with 1010. Turning to TCGGCGGATATGAAAAAAAGTCCGTGGTCACGTGCA, the RUNX1 binding intensity amounted to 877. Regarding CAGCACGCAGGAAGCACATGTGGTGGGGCTCTTCCA, the RUNX1 binding intensity came to 1030.

For CGGCGCCTTCCGCAGAGGGACTGCGGCTTTCTGCGC, the RUNX1 binding intensity was 1390.

These data come from the supplement of paper PMC10681739.
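Also: Full-length recombinant human ETS1 or RUNX1 bound to double-stranded 36-bp genomic probes on microarrays, detected by protein-specific primary antibody and Alexa488 secondary, spot fluorescence as median of four replicate spots.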
